This note sets out measurements from PubChem BioAssay (NCI).

Structures are written as SMILES. About 83,000 compounds went through this panel and 20% of them were active in at least one assay; those are over-represented in the sample as a whole.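 Each cell line was grown in a 96-well plate and treated with one concentration of compound for 48 hours. Values below 10 were considered active.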 A number with no mark means an inactive call. The source made the active and inactive calls.

Test in all cases: NCI-60 one-dose screen, 48 h (100 = growth as untreated, 0 = no growth, -100 = all killed)
The subject of test [1] is SK-MEL-2 melanoma. Particulars: 10 µM unless noted.
Test [2] deals with SN12C renal. Particulars: 10 µM unless noted.
Test [3] relates to UO-31 renal. Particulars: 10 µM unless noted.
In test [4] the test system is TK-10 renal. Particulars: 10 µM unless noted.
Test [5] concerns ACHN renal. The note with it: 10 µM unless noted.
Test [6] deals with CAKI-1 renal. Particulars: 10 µM unless noted.
The subject of test [7] is A498 renal. The note with it: 10 µM.
In test [8] the test system is HL-60(TB) leukemia. Particulars: 10 µM unless noted.
Test [9] deals with CCRF-CEM leukemia. Particulars: 10 µM unless noted.

Turning to `Cc1ccc(S(=O)(=O)F)cc1C(=O)O`, the growth in test [1] was 105%; in test [2] it was 99.1%; in test [3], 91.9%; in test [4], 107%; in test [5], 101%; in test [6], 93.9%. For the same molecule, the growth is 132% in test [7], 104% in test [8] and 97.2% in test [9].
On to `C=CC[Se]C(=O)c1ccccc1OC(C)=O`, for which the growth in test [1] was 37.2%; in [2] it was -18.4% (active); in [3] it was -53.5% (active); in test [4] it was 12.5%; in test [5], -26.6% (active); in test [6], -9.51% (active). Further, the growth in test [7] was -3.97% (active); in test [8], -45.7% (active); in [9] it was 5.37% (active).
On to `O=C1C=C(N2C3C4CCC(C4)C32)C(=O)C=C1c1ccccc1` (stereo unspecified), for which the growth was 87.8% in [1]; 93.8% in test [2]; 90.8% in test [3]; 142% in test [4]; 73.4% in [5]; 58% in test [6]. Further, the growth in [7] was 49.3%; in [8], 44.8%; in [9], 0.362% (active).
On to `NC(CCl)CCl`, for which the growth in test [1] is 124%; in [2], 101%; in test [3], 93.3%; in test [4], 111%; in test [5] it was 104%; in test [6], 99.3%. Besides, the growth is 111% in test [7] and 123% in test [8].
In the case of `COc1cccc2c1c(C(=O)C(=O)Nc1ccn[nH]1)cn2Cc1ccc(F)cc1`, the growth in test [1] is 93.8%; in [2], 100%; in test [3] it was 89%; in test [4], 51.7%; in test [5], 101%; in [6] it was 46.7%. The growth in [7] was -72.9% (active); in [8] it was 115%; in test [9], 93.2%.
Consider `Cc1ccc(C(=O)NCCCOc2ccc(N)cc2Cl)cc1S(=O)(=O)F`, for which the growth in test [1] was 78.7%; in test [2], 105%; in test [3], 70.7%; in test [4], 97.1%; in [5] it was 105%; in test [6] it was 92.5%. In addition, the figures for the growth in [7], in test [8] and in [9] were 82.4%, 98.8% and 88.7%, respectively.
As to `CC(=O)OC1CCC2C3CCC4=C/C(=N/OC(=O)c5ccc(N(CCCl)CCCl)cc5)CCC4(C)C3CC(C)C12` (stereo unspecified), the growth in test [1] was 104%; in test [2], 72.6%; in test [3], -32% (active); in [4] it was 92.6%; in test [5] it was 58.1%; in [6], 73.9%. Further, the values for the growth in test [7], in [8] and in test [9] were 63.3%, 33.7% and 14.8%, respectively.
As to `C=C1C[C@](OC)([C@H](O)C(=O)N[C@@H](OC)[C@@H]2C[C@@H](O)C(C)(C)[C@@H](C[C@@H](COC)OC)O2)O[C@H](C)[C@@H]1C`, the growth in test [1] is -64.8% (active); in test [2], -29.9% (active); in test [3] it was -61.7% (active); in test [4], -36% (active); in [5], -84.6% (active); in test [6], -39.7% (active). Besides, the growth in [7] was -87.1% (active); in test [8], -52% (active); in test [9], -24.3% (active).
Regarding `O=C1OCCC1Br` (stereo unspecified), the growth in test [1] is 96.5%; in test [2] it was 103%; in test [3] it was 96.4%; in [4], 104%; in [5], 102%; in test [6], 95%. The growth is 101% in [7] and 78.1% in [8].
Turning to `CC1CN1CCCCN1CC1C` (stereo unspecified), the growth is 80.6% in test [1]; 109% in [2]; 98.4% in test [3]; 88.8% in test [4]; 107% in [5]; 102% in test [6]. The growth was 107% in [7] and 77.4% in test [8].
Consider `CCC1(C(C)C)C(=O)NC(=S)NC1=O`, for which the growth in [1] is 117%; in test [2] it was 103%; in test [3] it was 97.4%; in test [4] it was 107%; in test [5], 98.5%; in test [6], 99.8%. For the same molecule, the growth in test [7] was 92.8%; in test [8], 102%.
As to `O=C([O][Hg][c]1ccccc1)c1ccccc1`, the growth in test [1] is -33.3% (active); in test [2] it was -85.4% (active); in test [3], -92.2% (active); in [4] it was -86.5% (active); in test [5], -90.5% (active); in [6], -89.3% (active). Further, the growth in [7] is 40.7%; in [8], -53.5% (active); in test [9], -33.8% (active).
Turning to `CC(=O)O[C@H]1C(=O)[C@@]2(C)[C@H]([C@H](OC(=O)c3ccccc3)[C@]3(O)C[C@H](OC(=O)[C@H](OC(=O)OC[C@@H]4COC(C)(C)O4)[C@@H](NC(=O)c4ccccc4)c4ccccc4)C(C)=C1C3(C)C)[C@]1(OC(C)=O)CO[C@@H]1C[C@@H]2O`, the growth in test [1] is 24.3%; in test [2] it was 27%; in [3], 34.1%; in test [4], 26%; in test [5] it was 36.2%; in test [6], 27.4%. Further, the figures for the growth in test [7], in test [8] and in test [9] were 13.4%, 4.01% (active) and 17.8%, respectively.
Turning to `C[C@]12C[C@@H](CO)[C@H](O)C[C@@H]1CC[C@@H]1[C@@H]2CC[C@]2(C)[C@@H](O)CC[C@@H]12`, the growth was 86% in [1]; 106% in [2]; 89.6% in test [3]; 103% in [4]; 101% in test [5]; 94.1% in [6]. For the same molecule, the growth in test [7] was 95.1%; in test [8] it was 71%.
